Assay results taken from PubChem BioAssay (EPA / NIEHS).
Values joined by “and” are separate entries in the source; they are usually repeats but may differ in a detail not shown here. Equal values may be shown once. Active and inactive are the calls of the source. Rule for the calls: active = hit-call score of the fitted dose curve at least 0.9, where 1 is the maximum; inactive = score below 0.9.

Read-out: Interferon-gamma inducible Protein 10 (IP10), CXCL10 (gene 3627)
Test: BSK_hDFCGF_IP10: BioMAP Diversity Plus: hDFCGF Assay for Interferon-gamma inducible Protein 10 (IP10) Biomarker Activity (AID 2283053)
Conditions: primary human foreskin fibroblasts; actives raise or lower the signal
Experimental: BSK_hDFCGF is a cell-based, multiplexed-readout assay that uses foreskin fibroblast, a human skin primary cell, with measurements taken at 24 hours after chemical dosing in a 96-well plate.BSK_hDFCGF_IP10 is an assay component measured in the BSK_hDFCGF assay. It measures IP-10 antibody related to regulation of gene expression using ELISA technology.Data from the assay component BSK_hDFCGF_IP10 was analyzed into 1 assay endpoint. This assay endpoint, BSK_hDFCGF_IP10, was analyzed with bidirectional fitting relative to DMSO as the negative control and baseline of activity. Using a type of binding reporter, gain or loss-of-signal activity can be used to understand changes in the signaling as they relate to the gene CXCL10. Furthermore, this assay endpoint can be referred to as a primary readout, because this assay has produced multiple assay endpoints where this one serves a signaling function. To generalize the intended target to other relatable targets, this assay endpoint is annotated to the cytokine intended target family, where the subfamily is chemotactic factor.
The levels of cell surface (or secreted, indicated by the prefix "s") biomarker endpoints were measured by ELISA. Overt cytotoxicity to cells in confluent adherent cultures (all systems other than the BT system) was assessed by measuring total protein levels using sulforhodamine B (SRB) staining in parallel cultures at the time of biomarker measurements, indicated as SRB endpoints. For proliferation assays for adherent cell types, individual cell types are cultured at sub-confluence and relative cell numbers quantified by SRB staining at time points optimized for each system (48 h: 3C and CASM3C systems; 72 h: BT and HDF3CGF systems; 96 h: SAg system). SRB was performed by staining cells with 0.1% SRB after fixation with 10% TCA and reading wells at 560 nm.Viability and proliferation of PBMC (T cells) was quantified by Alamar Blue reduction for the SAg and BT systems. For PBMC viability (referred to as PBMC Cytotoxicity within the assay endpoint names), cells were plated (75,000/well in a 96-well plate) and then chemical samples added for 1 h before addition of activators, SEB and TSST-1 (20 ng/mL final concentration each). Cells were incubated for 90 h. Then, Alamar Blue (20 uL/well) (Invitrogen, Cat DAL1100) was added for 6 h, and the plates were read with a fluorescence microplate reader at 546/580 nm (excitation/emission). For PBMC proliferation, cells were plated and activated as above but incubated for only 16 h prior to addition of Alamar Blue. Plates were read after 6 h.

SMILES | AC50 | outcome
CCCCC/C=C\C/C=C\CCCCCCCC(=O)OC | 33.5 µM (active) | –
C=CC(=O)OCC(Br)CBr (stereo unspecified) | 5.47 µM (active) | –
CCOC(=O)c1ccccc1C(=C1C=C(Br)C(=O)C(Br)=C1)c1cc(Br)c(O)c(Br)c1 | 3.65 µM (active) and 3.77 µM (active) | –
O=c1c2ccccc2oc2ccccc12 | – | inactive
C=CCOc1c(Br)cc(Br)cc1Br | 35.5 µM (active) | –
COc1ccc2nc(N)sc2c1 | – | inactive
O=C1CCCN1CCO | – | inactive
C/C=C\C/C=C/CCCCCCCCOC(C)=O | 34.3 µM (active) | –
C=C[Si](OC(C)=O)(OC(C)=O)OC(C)=O | – | inactive
c1ccc(-c2ccccn2)nc1 | – | inactive
O=C(c1ccc(O)cc1)c1ccc(O)cc1O | – | inactive
CCCCNc1ccc(NCCCC)c2c1C(=O)c1ccccc1C2=O | – | inactive
O=Nc1ccc(O)cc1 | – | inactive
c1ccc2c(c1)ccc1ncccc12 | – | inactive
N#[N+]c1ccc2c(S(=O)(=O)[O-])cccc2c1O | – | inactive
CCO[Si](CCCN=C=O)(OCC)OCC | – | inactive
c1ccc2c(c1)ccc1cc3c(ccc4ccccc43)cc12 | – | inactive
C#CC1(O)CC[C@H]2[C@@H]3CCC4=CCCC[C@@H]4[C@H]3CC[C@@]21C (stereo partly specified) | 34.4 µM (active) | –

SMILES | AC50 | outcome
O=C(Nc1ccccc1SSc1ccccc1NC(=O)c1ccccc1)c1ccccc1 | – | inactive
CCOc1nc(F)cc2nc(S(=O)(=O)Nc3c(Cl)cccc3C(=O)OC)nn12 | – | inactive
CN1C(=O)N(C)C(O)C1O (stereo unspecified) | – | inactive
CC1OC1C1CCC2(C)OC2C1 (stereo unspecified) | – | inactive
C=CC=CC=CCCCCC | – | inactive
COCc1c(C(C)C)nc(C(C)C)c(/C=C/[C@@H](O)C[C@@H](O)CC(=O)O)c1-c1ccc(F)cc1 | – | inactive
CCO[Si](C)(OCC)OCC | – | inactive
S=C(NC1CCCCC1)NC1CCCCC1 | – | inactive
CO[Si](OC)(OC)c1ccccc1 | – | inactive
CCCCC(CC)COC(=O)c1ccccc1O (stereo unspecified) | 16.4 µM (active) | –
CCCCCCCCc1ccc(Nc2ccc(CCCCCCCC)cc2)cc1 | – | inactive
CC(C)C(=O)C(C)C | – | inactive
Nc1ccc(N)c(Cl)c1 | 16 µM (active) and 20.2 µM (active) | –
CC(C)(c1cc(Br)c(OCCO)c(Br)c1)c1cc(Br)c(OCCO)c(Br)c1 | 23.3 µM (active) | –
CCCCCCCCCCCCCCCC[N+](C)(C)CC | 2.84 µM (active) | –
C=CCOCC(O)CCl (stereo unspecified) | – | inactive
O=C(Cl)c1cc(C(=O)Cl)cc(C(=O)Cl)c1 | 31 µM (active) | –
CCCCC(CC)COCC1CO1 (stereo unspecified) | – | inactive
